From ChEMBL document CHEMBL3988442, “University of Dundee, Small-Polar-MMV Screening Library” (2021)
In all, about 48,000 compounds went through this assay and about 13,000 (27%) showed an effect of 50% or more. Some of the results follow.

System: Wolbachia pipientis
Test: Anti-Wolbachia Cell-Based Screen
Assay type: functional
Parameters: scale not given: in the data most compounds retested in dose-response had high values
Details: 5 µM

Row | SMILES | Percent Effect [%]
1 | COc1cccc2c1OCC(C(=O)N1CCN(C3CCSCC3)CC1)C2 (configuration not stated) | -19.41
2 | COc1ccc(C(=O)Nc2nncs2)cn1 | -3.004
3 | O=C(O)C(F)(F)F.O=C([C@@H]1COC[C@H]2CN(C3CCCC3)C[C@H]21)N1CCCCO1 | 2.547
4 | CCc1ccc(CN(C)c2cc(COC)nc3ccnn23)cc1 | -31
5 | O=C(NCc1nnc2n1CCC2)N(Cc1ccc(F)cc1)C1CC1 | -6.428
6 | N#Cc1ccc(S(=O)(=O)NC(=O)c2ccc3c(c2)COC3)cc1 | -13.21
7 | Cc1noc([C@H]2C[C@H]3OCC[C@H]3N(S(=O)(=O)C3CC3)C2)n1 | 5.212
8 | Cc1occc1CNC(=O)C1(C)CCCN(C(=O)c2ccccc2)C1 (configuration not stated) | 10.24
9 | CNC(=O)C1(c2cnccn2)CCCN1C(=O)c1cccc(F)c1 (configuration not stated) | 96.69
10 | CC(C)CCc1nc(CNCC2CN(C)CCO2)cs1 (configuration not stated) | 94.45
11 | CNC(=O)C(C)(C)N1CCC[C@H]1C(=O)NC(C)(C)C | -3.15
12 | COCC(=O)Nc1cnc(N2CCOCC2)nc1 | -9.684
13 | O=C(CCc1nccs1)N1CCN(c2nccs2)CC1 | 116.1
14 | Fc1cnc(N2C[C@H]3CCC[C@@]3(COc3ccccn3)C2)nc1.O=C(O)C(F)(F)F.O=C(O)C(F)(F)F | -0.7444
15 | CC(C)Oc1ccccc1C(=O)NCCc1nncn1C | -7.55
16 | Cc1ccc(C(F)(F)F)cc1C(=O)N[C@H]1CN(CCO)C[C@@H]1C1CC1 | 7.552
17 | CCC(CNc1ncnc2oc(C)nc12)Cc1ccccc1 (configuration not stated) | -28.36
18 | O=C(NC[C@]12COC[C@H]1CN(Cc1nccs1)C2)c1ccccc1.O=C(O)C(F)(F)F | 17.76
19 | Cn1cc(Br)cc1C(=O)NC1(C#N)CC1 | -11.26
20 | Cc1cc(C)c(S(N)(=O)=O)cc1C(=O)NCC1Cc2ccccc2O1 (configuration not stated) | -3.139
21 | COc1ccc(CC(=O)N2CCCC2Cn2cc(C)cn2)cc1OC (configuration not stated) | 112.4
22 | CN(CC(=O)Nc1ccccc1C(=O)NC1CC1)Cc1ccccc1Cl | 6.232
23 | CCCn1ncc(C(=O)N2CCC(N3CCCCC3)CC2)c1C | -9.333

Row | SMILES | Percent Effect [%]
24 | CC(NC(=O)NCCCn1cccn1)c1cccnc1 (configuration not stated) | 14.81
25 | O=C(CNC(=O)Nc1cccc(Cl)c1SC(F)F)NC1CC1 | -13.14
26 | Cc1ccc(C(=O)N2CC[C@H]3[C@@H]2CCC(=O)N3c2cccnc2)o1.O=C(O)C(F)(F)F | -21.39
27 | CC(C)c1nnc(NCc2cc3n(n2)CCN(C2CCCCC2)C3)s1 | 8.692
28 | CC1(C)[C@H](Cc2cc(CN3CCOCC3)on2)C[C@@H]1NC(=O)C1CCC1 | 3.49
29 | Cc1ccccc1NC(=O)CNC(C)COc1ccccc1 (configuration not stated) | -5.07
30 | O=C(C1CCCCC1)N1CCCC2(CCN(c3cnccn3)CC2)C1.O=C(O)C(F)(F)F | 1.174
31 | Cc1ccc(CN(C)C(=O)c2cccc(NC(N)=O)c2)o1 | -0.4854
32 | CC(C)(C)C(=O)N1CCC2(CC1)CC(Oc1ccccc1)CO2 (configuration not stated) | -1.342
33 | CCC1CN(C(=O)c2cnc(-c3ccccc3)s2)CCO1 (configuration not stated) | -14.04
34 | CCn1ncnc1C(C)Nc1cc(C2CCNCC2)nc(C)n1 (configuration not stated) | 90.92
35 | O=C(c1cscn1)N1CC[C@H]2[C@@H]1CCC(=O)N2c1ccccc1 | 5.214
36 | Cc1ccc(C(=O)N2C[C@@H]3C[C@@H](c4nnc(C5CC5)o4)O[C@@H]3C2)s1 | -0.8808
37 | Cc1cccc(C(=O)N2CCn3cc(CNC(=O)CC4CC4)nc3C2)n1 | 2.995
38 | Cn1c2ccccc2c2ncn(CCN3CCOCC3)c(=O)c21 | 100.8
39 | Cc1nc(N(C)C)nc(-c2cccc(-c3ccn(CCCF)n3)c2)c1C | 99.28
40 | CN(C)S(=O)(=O)N1CCC(Cn2cccn2)CC1 | 2.027
41 | COCc1nc(C(=O)NS(=O)(=O)c2cc(F)ccc2F)cs1 | 4.131
42 | O=C(c1cccs1)N1CCOCC2(C1)CN(c1ccccc1)C(=O)CO2 (configuration not stated) | 85.77
43 | CCC(=O)N1CCN(C)C(=O)C(Cc2ccccc2-c2cccs2)C1 (configuration not stated) | 157.1
44 | CC(C)c1noc(CS(=O)(=O)CC(=O)NCCOc2ccccc2)n1 | 13.06
45 | O=C(CCOc1ccccc1F)N1CCCC1Cn1cccn1 (configuration not stated) | 123.4
46 | CCc1nnc2n1CCN(Cc1csc(-c3ccsc3)n1)C2 | -5.09

Row | SMILES | Percent Effect [%]
47 | Cc1cnc(CN(Cc2ccc(C#N)cc2F)C2CCN(C)C2)o1 (configuration not stated) | 0.7186
48 | CCc1ccc(C(=O)N2CCN(CC(C)O)CC2)o1 (configuration not stated) | -6.937
49 | O=C(CCCc1nc(C2CC2)no1)N1CCCC(c2ccn[nH]2)C1 (configuration not stated) | -3.493
50 | Cc1ccoc1C(=O)N1C[C@@H](N2CCN(C)CC2)[C@H]2OCCC[C@H]21.O=C(O)C(F)(F)F.O=C(O)C(F)(F)F | -7.066
51 | CC(NC(=O)N1CCSC(C)(C)C1)c1noc(-c2ccccc2)n1 (configuration not stated) | -9.511
52 | CC(C)(C)c1cnc(CN2CCC(NC(=O)C3CCOCC3)CC2)o1 | -13.41
53 | Cc1ccc(C)c(CSc2nnc([C@@H](N)C(C)C)o2)c1.Cl | 118.1
54 | O=C(NCC1CCCO1)c1nc2c(s1)CCCN2c1ncccn1 (configuration not stated) | 95.9
55 | CCn1c(=O)nc2n1C(=O)N(c1cccc(Cl)c1)C2 | 5.675
56 | CC(=O)N1CCC(C)(c2nc(C)no2)CC1 | 134.3
57 | CN(C)c1ccc(CCNC(=O)C2CCC(=O)N(C3CCCC3)C2)cc1 (configuration not stated) | -1.429
58 | CS(=O)(=O)N[C@H]1CN(C(=O)CCc2ccc(=O)[nH]n2)C[C@@H]1C1CC1 | -10.51
59 | O=C(NCC1CCOC1)N1CCN(c2ncccn2)CC1 (configuration not stated) | 14.21
60 | O=C(COCC1CCCO1)N1CCCN(Cc2ccccc2F)CC1 (configuration not stated) | -31.39
61 | Cc1cc(C)cc(CN2C[C@H]3COC[C@H](N4CCN(C)CC4)[C@H]3C2)c1.O=C(O)C(F)(F)F.O=C(O)C(F)(F)F.O=C(O)C(F)(F)F | -30.24
62 | Clc1cc(NCc2ncc[nH]2)nc2[nH]ccc12 | 61.99
63 | CCC[C@@H](NC(N)=O)C(=O)N1Cc2ccccc2-c2ccccc2C1 | -11.77
64 | CN(Cc1cccc2cnccc12)C(=O)CCc1n[nH]c2c1CCCC2 | 113.4
65 | O=C(C1CC1)N1CCC(c2nc(O)c3c(n2)CN(C2CCCC2)CC3)C1 (configuration not stated) | 78.69
66 | CC(C)CS(=O)(=O)N1CCC2(CN(c3cccc(F)c3)C(=O)CN2C)C1.O=C(O)C(F)(F)F (configuration not stated) | 10.41
67 | Cc1ccc(-c2noc(C(C)(C)NS(C)(=O)=O)n2)cc1F | 124.7
